Reference: PubChem BioAssay AID1063 (University of Pittsburgh Molecular Library Screening Center, 2008)
The whole screen tested about 200,000 compounds, of which about 18,000 (9%) were called active. Rule as the data show it: active = inhibition above about 50%; inactive = the rest. Many of the other results were omitted from the sample, so actives are more common in it than they were.

test: Leishmania major promastigote growth inhibition, primary screen (AID 1063); conditions: Leishmania major promastigotes, resazurin fluorescence viability; at 10 µM; stronger effect = higher value;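 also: promastigotes grown with compound for 44 hours at 28 °C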

Row | SMILES | inhibition
1 | COc1ccc(C(=O)C2CCCN(Cc3ccc(C)s3)C2)cc1OC (stereo unspecified) | 89.4% (active)
2 | CSC1=NP(=S)(SC)N(C)c2nc3n(c21)CCC3 (stereo unspecified) | 2.74% (inactive)
3 | CCOCCc1c(O)[nH]c(=S)[nH]c1=O | -2.27% (inactive)
4 | O=C(Cc1ccccc1)N1CCN(C2CCCCCC2)CC1 | 64.8% (active)
5 | CC(Cc1cccs1)NCc1ccc(Cl)cc1 (stereo unspecified) | 37.3% (inactive)
6 | CN(C)CCCN=Cc1c(O)n(Cc2ccco2)c(=O)[nH]c1=O | -6.14% (inactive)
7 | CCOC(=O)c1c(N)n(CCN2CCOCC2)c2nc3ccccc3nc12 | 24.6% (inactive)
8 | O=c1[nH]c(=O)n(-c2ccccc2)c(O)c1C=NC12CN3CN(CN(C3)C1)C2 | -6.09% (inactive)
9 | COC(=O)C(O)(c1ccc(NC(=O)c2ccco2)c(OC)c1)C(F)(F)F (stereo unspecified) | -2.15% (inactive)
10 | O=C1NC(=O)N(c2ccc(F)cc2)C(=O)/C1=C/c1ccc2c(c1)CCCN2Cc1ccccc1 | 7.8% (inactive)
11 | CCOC(=O)C(O)(c1ccc(NC(=O)c2ccco2)c(OC)c1)C(F)(F)F (stereo unspecified) | 73.8% (active)
12 | c1cncc(CNCCc2c[nH]c3ccccc23)c1 | 22.7% (inactive)
13 | CN(C)C(=O)Oc1cc(=O)n2c3c(cccc13)CCC2 | 23.7% (inactive)
14 | Cc1cc(/C=C2/C(=O)NC(=O)N(Cc3ccco3)C2=O)c(C)n1-c1ccc(C(=O)O)cc1 | -6.68% (inactive)
15 | CCN(CC)P(=O)(Oc1cccc(C)c1)N(CC)CC | 22.5% (inactive)
16 | O=C(CN1CCCCC1)Nc1ccc(Br)cc1C(=O)c1ccccc1Cl | 11.2% (inactive)
17 | CC(C)Nc1nc(Cl)nc(NC(C)C)n1 | 24.7% (inactive)
18 | Cc1cc(C=C2C(=O)NC(=O)NC2=O)c(C)n1-c1ccncc1 | 0.48% (inactive)
19 | Cc1ccc(-c2nn(CCC#N)cc2C(=O)O)cc1C | -5.5% (inactive)
20 | CNP1(NC)=Nc2nn(-c3ccccc3)c(N)c2C(c2ccccc2)=N1 | -6.36% (inactive)
21 | CNC(=S)N/N=C1\C2CN3CCN(C2)CC1(c1ccccc1)C3 | -5.87% (inactive)
22 | COC(=O)N1C(c2ccccc2)C1c1ccccc1 (stereo unspecified) | -7.32% (inactive)
23 | CC(C)Oc1cccc(C(=O)C2CCCN(C3CCOCC3)C2)c1 (stereo unspecified) | 93.2% (active)
24 | COc1ccccc1N=C1SCCCN1C | -5.49% (inactive)

Row | SMILES | inhibition
25 | N[C@@H](Cc1c[nH]c2ccccc12)c1nnc(SCc2c(F)cccc2Cl)o1 | -1.59% (inactive)
26 | O=C(NC(c1ccc(Cl)cc1)P(=O)(Oc1ccccc1)Oc1ccccc1)OCc1ccccc1 (stereo unspecified) | 10.2% (inactive)
27 | O=C(COC(=O)Cc1ccccc1)Nc1ccc(F)cc1 | 0.24% (inactive)
28 | O=C(OCCN1CCOCC1)C1(c2ccccc2)CCCC1 | 1.57% (inactive)
29 | COc1cc(-n2c(=S)[nH]c3ccc(C)cc3c2=O)c(Cl)cc1Cl | 43.6% (inactive)
30 | CC(=NCc1ccc2c(c1)OCO2)c1c(O)[nH]c(=O)[nH]c1=O | -2.64% (inactive)
31 | Cc1nc2ccccn2c1P(=S)(N1CCCCC1)N1CCCCC1 | 97.4% (active)
32 | O=C(O)CCn1cc(C=C2C(=O)NC(=S)NC2=O)c(-c2cccc(Br)c2)n1 | -7.24% (inactive)
33 | O=C(C1CC(=O)N(C2CCCC2)C1)N1CCC2(CC1)OCCO2 (stereo unspecified) | -6.1% (inactive)
34 | NC(=O)Cn1cc(C(=O)c2ccccc2F)c2ccccc21 | -6.3% (inactive)
35 | CN1CCN(C(=S)SCC(=O)Nc2ccc(Cl)cc2C(=O)c2ccccc2)CC1 | 8.25% (inactive)
36 | COP(=O)(NS(=O)(=O)c1ccccc1)OC | -6.48% (inactive)
37 | Cc1ccc(Cn2nnnc2CN2CCC(n3nnc4ccccc43)CC2)cc1 | 4.28% (inactive)
38 | CN1CCN(C(=O)COc2ccc(C(C)(C)C)cc2Br)CC1 | 59.9% (active)
39 | C=CCn1c(O)c(/C=N/N2CCOCC2)c(=O)[nH]c1=S | -4.94% (inactive)
40 | COc1ccc(C2N3CC(C)(C)CN23)cc1 (stereo unspecified) | -5.78% (inactive)
41 | CCOC(=O)C(O)(c1ccc(N)c(OC)c1)C(F)(F)F (stereo unspecified) | -13.8% (inactive)
42 | CC(C)(C)[C@]1(O)C[C@@H]2OC(=O)C[C@@]23C(=O)O[C@@H]2OC(=O)[C@H](O)[C@]213 | -6.51% (inactive)
43 | COC(=O)COc1cc(C)cc2oc(=O)c3c(c12)CCCC3 | -6.35% (inactive)
44 | CN(C)C(=O)Oc1ccc(OCc2cccc[n+]2C)cc1 | -6.21% (inactive)
45 | O=c1c2ccccc2nc(-c2ccccc2)n1-c1ccccn1 | -4.66% (inactive)
46 | Cc1ccccc1N1C(=O)NC(=O)/C(=C\c2cc(C)n(C)c2C)C1=O | 2.98% (inactive)
47 | CN1CCN(Cc2ccccc2C(F)(F)F)CC1 | 0.79% (inactive)
48 | Cc1cccc(OP(=O)(Oc2cccc(C)c2)OC(c2ccccc2)C(F)(F)F)c1 (stereo unspecified) | 57.8% (active)

Row | SMILES | inhibition
49 | CCC(=NCCc1ccccc1)c1c(O)n(C2CCCCC2)c(=O)[nH]c1=O | 21% (inactive)
50 | N=c1ccccn1Cc1ccccc1 | -0.35% (inactive)
51 | O=C(Nc1cccc(OC(=O)N2CCCCC2)c1)N1CCOCC1 | 0.65% (inactive)
52 | O=[N+]([O-])c1ccc(C2C3C(c4ccccc4)=NC4(CCCCC4)N32)cc1 (stereo unspecified) | 19.8% (inactive)
53 | Cc1nc2ccc(N3CCN(C)CC3)cc2nc1C | 3.66% (inactive)
54 | COc1cccc(N2C(=O)NC(=O)/C(=C\c3ccc([N+](=O)[O-])s3)C2=O)c1 | 93.6% (active)
55 | COc1ccc(-c2nn(CCC#N)cc2C(=O)O)cc1 | -0.84% (inactive)
56 | Cc1c(C(=O)O)cccc1-n1c(C)cc(/C=C2\C(=O)NC(=O)N(c3ccc4c(c3)OCO4)C2=O)c1C | 2.09% (inactive)
57 | N#CC1=C(N)Oc2c(c(=O)oc3ccccc23)C1c1ccccc1OC(=O)c1cccs1 (stereo unspecified) | 8.6% (inactive)
58 | O=C1NC(=O)N(c2ccccc2)C(=O)/C1=C/c1ccc([N+](=O)[O-])s1 | 93.8% (active)
59 | CCN1CCN(c2ccc([N+](=O)[O-])cc2C#N)CC1 | 3.77% (inactive)
60 | Cc1ccc(-n2c(C)cc(/C=C3\C(=O)NC(=O)N(C)C3=O)c2C)cc1C | 58% (active)
61 | Cc1ccc(-c2cc(C(=O)N3CCC4(CC3)OCCO4)no2)cc1 | 3.46% (inactive)
62 | COc1ccc(NC(=O)c2cn(CCC#N)nc2-c2ccc([N+](=O)[O-])cc2)cc1 | -5.27% (inactive)
63 | Cc1cccc2c(CCN)c[nH]c12 | 0.35% (inactive)
64 | Cn1c(O)c(C=NCCN2CCNCC2)c(=O)n(C)c1=O | -6.59% (inactive)
65 | CCN(CC)c1ccc([N+](=O)[O-])c2cccnc12 | 9.8% (inactive)
66 | CC(C)(C)c1ccc(CN2C(=O)CN=C(c3ccccc3)c3ccccc32)cc1 | 97.3% (active)
67 | CCOC(=O)C1(CCc2ccccc2)CCN(Cc2ccco2)CC1 | 9% (inactive)
68 | c1ccc2sc(C3CCCNC3)nc2c1 (stereo unspecified) | 31.9% (inactive)
69 | O=C(Nc1cccc2ccccc12)N1CCC2(CC1)OCCO2 | 0.77% (inactive)
70 | CC(C)(C)c1ccc(OC(=O)N2CCCCC2)cc1 | -10.5% (inactive)
71 | CCOC(=O)C1(Cc2ccc(Cl)cc2)CCN(C(C)CCn2cccn2)CC1 (stereo unspecified) | 80.9% (active)
72 | C[C@@]1([C@@H](NP(=O)(c2ccccc2)c2ccccc2)c2ccccc2)C[C@H]1CCO | -1.91% (inactive)

Row | SMILES | inhibition
73 | C=CCN(CC=C)C(=O)Nc1ccc(OCC)cc1 | -9.24% (inactive)
74 | Cc1ccnc(-n2c(C)cc(/C=C3\C(=O)NC(=S)N(C)C3=O)c2C)c1 | 70% (active)
75 | OC1/C(=C/c2ccc(C(F)(F)F)cc2)N2CCC1CC2 (stereo unspecified) | 0.72% (inactive)
76 | Cc1cccc(-n2c(O)c(C=NC34CN5CN(CN(C5)C3)C4)c(=O)[nH]c2=O)c1 | -14.4% (inactive)
77 | Cc1ccc(-n2c(-c3ccc([N+](=O)[O-])cc3)nc3ccccc3c2=O)cc1 | 0.86% (inactive)
78 | CCCCC(=O)N/N=C/c1c(O)n(CC)c(=S)n(CC)c1=O | -5.9% (inactive)
79 | CC(C(=O)Nc1ccc(Cl)cc1Cl)N1CC=C(c2ccccc2)CC1 (stereo unspecified) | -2.71% (inactive)
80 | C[N+]1(C)CCOC(O)(c2ccc(-c3ccc(C4(O)C[N+](C)(C)CCO4)cc3)cc2)C1 (stereo unspecified) | 20.9% (inactive)
81 | CN(C)P(=S)(Nc1ccccc1)C(Cl)(Cl)Cl (stereo unspecified) | 28.1% (inactive)
82 | OC(Cn1c2ccccc2c2ccccc21)C[n+]1ccccc1 (stereo unspecified) | 1.49% (inactive)
83 | C[N+]12CN3CN(CN(C3)C1)C2 | 93.8% (active)
84 | CN1CCN(Cc2ccc(OC(F)(F)F)cc2)CC1 | 90.4% (active)
85 | C=CCN1C(=O)C2(C(C(=O)OCC)=C(N)Oc3c2c(=O)oc2ccccc32)c2ccccc21 (stereo unspecified) | -6.93% (inactive)
86 | O=C(CN1CCCC1=O)NCCc1ccccc1 | -2.62% (inactive)
87 | CCC(=O)CC(c1ccc([N+](=O)[O-])cc1)c1c(O)c2ccccc2oc1=O (stereo unspecified) | -15.5% (inactive)
88 | c1cc2c(cc1CCNC1CCCCCC1)OCO2 | 95.2% (active)
89 | CCOC(=O)C(O)(c1ccc(N=Cc2ccccc2O)c(C)c1)C(F)(F)F (stereo unspecified) | -7.14% (inactive)
90 | O=C(CCN1CCCCC1)NCC(=O)Nc1ccc(Br)cc1C(=O)c1ccccc1 | 91.4% (active)
91 | Cc1cccc(N2C(=O)NC(=O)/C(=C\c3cnn(-c4ccccc4)c3)C2=O)c1 | -2.18% (inactive)
92 | CCOC(=O)c1c(N)n(Cc2ccccc2)c2nc3ccccc3nc12 | 100% (active)
93 | CC(=O)N(C1=NCCCS1)c1ccccc1F | -4.7% (inactive)
94 | COc1ccc(NC(=O)N2CCC3(CC2)OCCO3)c(OC)c1 | -0.24% (inactive)
95 | COP(=O)(OC)C(NC(=O)c1ccc(C)cc1)C(Cl)(Cl)Cl (stereo unspecified) | -7.25% (inactive)
96 | CC1=CC(=Cc2sc3ccccc3[n+]2C)C=C(C)O1 | 100% (active)
